The text below walks through data of PubChem BioAssay AID2315 (National Center for Advancing Translational Sciences (NCATS), 2010).

Each structure is given as a SMILES string. Among all 290,000 compounds or so, about 27,000 (9.3%) were called active. The sample as a whole holds a higher share of actives than the screen did. A number with no mark means an inactive call. No stated cut-off is given here; in the data, active means inhibition mostly above about 28% (no sharp cut-off); inactive means mostly below about 43%.

A short description of this experiment: A qHTS for Small Molecule Inhibitors of Shiga Toxin. Further: 0% is about no effect. As to conditions: Vero cells, Shiga toxin protein synthesis inhibition reporter; at 38.7 µM, active compounds read high. In general terms: Quantitative high-throughput screening tests each substance at several concentrations.
Turning to `COc1ccc(/C=N/Nc2nc3ccccc3o2)cc1OC`, the inhibition is 101% (active).
As to `Cc1c2cnn(CC(=O)NCc3ccccn3)c(=O)c2c(C)n1Cc1ccc(Cl)cc1`, the inhibition is -4.19%.
In the case of `CN1C2CCC1CC(NC(=O)c1ccc([N+](=O)[O-])cc1)C2` (stereo not given), the inhibition was -5.48%.
Turning to `COc1cnc(-c2ccccn2)nc1Oc1ccc(C(C)(C)C)cc1`, the inhibition is 1.11%.
Turning to `COc1ccc(NC(=O)CNC(=O)Cn2ccc3ccccc3c2=O)c(OC)c1`, the inhibition was -5.3%.
Turning to `CSc1nccc(NC(=O)c2ccc(C(C)(C)C)cc2)n1`, the inhibition was 71.6% (active).
For the molecule `COc1ccc(CN(C)C(=O)Cc2ccsc2)c(OC)c1OC`, the inhibition was -10.3%.
For `Cc1cc(C)c(S(=O)(=O)c2cc(F)ccc2C)c(=O)[nH]1`, the inhibition was -5.17%.
As to `COc1ccc(OCC(=O)Nc2ccc(NC(=O)c3ccco3)c(C)c2)cc1`, the inhibition was 19.3%.
Turning to `CC(=O)Nc1ccc(-c2cn3cccnc3n2)cc1`, the inhibition is 52.4% (active).
Regarding `CC1CCCN(CCCNC(=O)CN2C(=O)COc3ccc(S(=O)(=O)N4CCOCC4)cc32)C1` (stereo not given), the inhibition is -5.12%.
As to `COc1ccc(-c2noc(-c3ccc(C)cc3)n2)cc1`, the inhibition was 79% (active).
The value for `CCOc1ccc(OCc2ccc(C(=O)N(C)c3ccccc3)o2)cc1` was 13%; that for `CCNC(=O)c1sccc1-n1cccc1` was -7.99%.
The value for `CCc1ccc(OCC(=O)N(Cc2ccccc2)C2CCS(=O)(=O)C2)cc1` (stereo not given) was -3.9%; that for `Cc1[nH]n(-c2ccc([N+](=O)[O-])cc2)c(=O)c1C=NCCN1CCN(C(=O)c2ccccc2F)CC1` was -12.7%.
As for `Oc1ccc(CN2CCN(c3ncccn3)CC2)cc1`, the figure is -3.72%; as for `COc1ccc(C2=NN(C(C)=O)C(c3ccccc3)C2)cc1` (stereo not given), 26.2% (active); as for `Cc1cccc2c1N(CCOc1ccccc1)C(=O)C2=O`, -13.4%.
In the case of `COc1ccc(NS(=O)(=O)c2cc3c(cc2C)N(C(C)=O)CCO3)cc1`, the inhibition is 0.181%.
As for `CC(=O)Nc1ccc(S(=O)(=O)N(C)c2nc3ccccc3nc2Cl)cc1`, the figure is 21.4%.
For the molecule `O=C(COc1ccc(S(=O)(=O)Nc2cccc(C(F)(F)F)c2)cc1)N1CCOCC1`, the inhibition is -9.6%.
Turning to `C=CCc1ccccc1OCC(O)CN1CCN(CCO)CC1` (stereo not given), the inhibition is -5.91%.
For the molecule `C/C(=N\NS(=O)(=O)c1ccc(Br)cc1)c1cccs1`, the inhibition is -4.11%.
Regarding `Cc1cccc(N2C(=O)c3ccc(C(=O)Nc4cccc(C(=O)O)c4)cc3C2=O)c1`, the inhibition was 19%.
Turning to `Cc1ccc2[nH]cc(CCCN3C(=O)c4ccccc4C3=O)c2c1`, the inhibition is 1.09%.
As for `c1ccc2[nH]c(-c3nc4ccccc4[nH]3)nc2c1`, the figure is 107% (active).
Consider `CC1CCCCN1C(=O)CCS(=O)(=O)Cc1ccccc1` (stereo not given), for which the inhibition is 24.6%.
On to `Cc1ccc(OCC(=O)NCCCNC(=O)c2ccco2)cc1C`, for which the inhibition is -2.33%.
As for `COc1ccccc1Nc1ncnc2c1oc1ccccc12`, the inhibition was 53.4% (active).
Take `CNC(=O)c1cc2c(ccc3ccccc32)oc1=N`: the inhibition was 30.1%.
For `O=c1[nH]c(SCc2ccccc2)nnc1-c1ccccc1`, the inhibition is 36.4% (active).
As to `Cc1ccc(-n2nc3cc(C)c(NC(=O)c4cccnc4)cc3n2)cc1`, the inhibition was 49% (active).
For the molecule `COc1ccc(/C=C(\C#N)C(=O)ONC2=NCCCCC2)cc1`, the inhibition is 20.9%.
As for `COc1ccc(-c2csc(NC(=O)COC(=O)Cc3ccc(Cl)cc3Cl)n2)cc1`, the figure is 64% (active); as for `C/C(=N/NC(=O)c1ccn(C)n1)c1ccncc1`, 81.2% (active).
Consider `CN(Cc1ccccc1)C(=O)C1CCCN(c2ncnc3c2nc2n3CCCCC2)C1` (stereo not given), for which the inhibition is 21.9%.
As for `COc1ccc(C)cc1S(=O)(=O)N1CCN(S(=O)(=O)c2cc(C(=O)O)ccc2C)CC1`, the inhibition was -1.74%.
The value for `O=C(NCCOc1cccnc1)c1ccc(OC2CCN(Cc3ccccn3)CC2)cc1` was -23.8%; that for `CCOc1ccccc1-c1cc(C(=O)N2CCOCC2)c2ccccc2n1` was -10.7%.
The value for `Cc1ccnc(NC(=O)C(C)N2C(=O)c3ccccc3C2=O)c1` (stereo not given) was 16.9%; that for `O=C(Nc1nc(-c2cccnc2)cs1)c1ccccc1F` was 166% (active); that for `C/C(=N\NS(=O)(=O)c1ccc(Cl)cc1)c1ccc(NC(=O)c2ccco2)cc1` was 34% (active).
For `COc1ccc(-c2cc(=O)c3c(O)cc(O[C@@H]4O[C@H](CO[C@@H]5O[C@@H](C)[C@H](O)[C@@H](O)[C@H]5O)[C@@H](O)[C@H](O)[C@H]4O)cc3o2)cc1O`, the inhibition was -12.1%.
On to `COc1ccc(CCCc2nnc(SCc3nc4ccccc4c(=O)[nH]3)n2C)cc1`, for which the inhibition is -10.2%.
For `COc1ccc(CCNC(=O)c2ccccc2OCc2ccccc2)cc1`, the inhibition was 14.7%.
As for `O=S(=O)(Nc1ccccc1Br)c1cccs1`, the figure is 6.38%; as for `Cc1cccc(C)c1NC(=O)CSc1nc2c([nH]1)c(=O)n(C)c(=O)n2C`, -8.9%.
Regarding `CCN(CCCNC(=O)c1ccc2c(c1)NC(=O)CN2C)c1cccc(C)c1`, the inhibition is -5.92%.
With `CC(=O)Nc1cccc(C(=O)Nc2nc(C)cs2)c1`, the inhibition was 42.6%.
In the case of `CSc1ncc(C(=O)NCCCc2ccccc2)c(C)n1`, the inhibition is 28.3%.
As to `Cc1cc(C)n(S(=O)(=O)c2cccc([N+](=O)[O-])c2)n1`, the inhibition was -4.69%.
As for `Cc1csc(NC(=O)Nc2ccccc2[N+](=O)[O-])n1`, the figure is 67.7% (active); as for `O=C(N/N=C/c1ccco1)c1ccc(NC(=O)C2CC2)cc1`, -2.21%; as for `S=C(NCc1ccco1)NCc1ccccc1Cl`, 12.9%.
For `Cc1cccc(N(C)C(=O)CN2C(=O)COc3ccc(S(=O)(=O)N4CCCCCC4)cc32)c1`, the inhibition is 4.44%.
The value for `CCCCNC(=O)N1CCCC(N(C)CCc2ccc(OC)c(OC)c2)C1` (stereo not given) was -2.02%.
Regarding `Cc1cc(C)cc(C(=O)NC(CC(N)=O)c2ccc(N3CCC(N4CCCCC4)CC3)c([N+](=O)[O-])c2)c1` (stereo not given), the inhibition is -3.41%.
Take `O=C(Nc1ccccc1C(=O)N1CCCCC1)c1ccco1`: the inhibition is -5.5%.
As for `Oc1cccc(/C=N/Nc2ccc(Cl)nn2)c1O`, the figure is 60.3% (active); as for `CCOC(=O)C1CCN(C(=O)C2CCCN(S(=O)(=O)c3ccc(OC)c(Cl)c3)C2)CC1` (stereo not given), -2.72%; as for `CCCN1C2=C(C(=O)CCC2)C(c2ccc(O)c(Br)c2)C2=C1CCCC2=O`, 6.12%.
As for `O=C(O)c1ccc(/C=C2/SC(=S)N(c3cccc(C(F)(F)F)c3)C2=O)cc1`, the figure is -0.926%; as for `CCCc1c(C(=O)O)cnn1-c1ccc(Cl)cc1`, 9.39%; as for `Cc1cccc(C(=O)Nc2nnc(S(=O)(=O)N3CCCCCC3)s2)c1`, 13.6%.
For the molecule `COc1cccc(OCCOc2cccc(/C=N/n3cnnc3)c2)c1`, the inhibition is 41.7% (active).
As to `O=C(CSc1nc2ccccc2s1)Nc1ccc(C(=O)O)cc1`, the inhibition is -1.35%.
As to `Cc1cccc(-n2c(C)cc(/C=N/NC(N)=S)c2C)c1`, the inhibition was -4.48%.
For `O=C(Nc1ccccc1)c1ccc(NC(=O)c2cccs2)cc1`, the inhibition is -21.1%.
For `CCOC(=O)c1csc(CCNC(=O)c2oc3c(Cl)cc(C)cc3c2C)n1`, the inhibition is 43.9%.
Consider `CC(=O)OC(C(=O)NCCc1ccccc1)c1cccnc1` (stereo not given), for which the inhibition was -5.15%.
Turning to `CN1C2C=C(N(C(=O)c3ccc(Cl)cc3)c3ccccc3)CC1CC2` (stereo not given), the inhibition was -14.6%.
In the case of `Cc1ccccc1NC(=O)NNC(=O)OC(C)(C)C`, the inhibition was -3.29%.
Regarding `CCn1c(=N)c(C(=O)NCCCOC)cc2c(=O)n3cccc(C)c3nc21`, the inhibition is -7.15%.
As to `CC1CCN(c2ccc(C(=O)Nc3nnc(C4CC4)s3)cc2[N+](=O)[O-])CC1`, the inhibition is 1.09%.
In the case of `NC(=O)C1CCCN(CC(=O)N2CCN(c3ccccc3)CC2)C1` (stereo not given), the inhibition was -5.2%.
Take `CCN1/C(=C/c2ccc3ccc(C)cc3[n+]2CC)Sc2ccccc21`: the inhibition was 5.47%.
On to `O=C(NC1CCCC1)c1cc(-c2ccccc2)on1`, for which the inhibition is 157% (active).
Consider `O=S(=O)(NC1CCCCC1N1CCN(c2ccccc2F)CC1)c1ccccc1` (stereo not given), for which the inhibition is -13.8%.
With `CN(C)Cc1c(O)ccc2c(=O)c(-c3ccccc3Cl)coc12`, the inhibition was 2.96%.
The value for `O=S(=O)(c1ccccc1)N(Cc1cccc(F)c1)c1ccccc1` was -4.98%; that for `Cc1cs/c(=N\N=C\c2ccc(O)cc2)n1Cc1ccco1` was 0% (active).
As for `COc1cc(/C=N/NC(=O)c2ccoc2C)ccc1OCCN1CCCCC1`, the figure is 29.5%.
Consider `Cc1c(C=O)c2ccccc2n1CCOc1ccccc1`, for which the inhibition was 31.9%.
On to `COc1ccc(OCc2cc(C(=O)NCC3(C)COC3)no2)c(Cl)c1`, for which the inhibition is 75.4% (active).
For the molecule `O=C(CCN1C(=O)c2ccccc2C1=O)NCCCn1ccnc1`, the inhibition is -4.06%.
With `CCn1c(SCC(=O)NC2CC2)nnc1-c1ccncc1`, the inhibition is 6.57%.
As to `O=C(CSc1ccsc1[N+](=O)[O-])N1CCCCC1`, the inhibition is 6.79%.
As to `CC1(C)C(C=C(Cl)Cl)C1C(=O)NC(O)C(=O)c1ccccc1` (stereo not given), the inhibition is -9.33%.
Turning to `CCOC(=O)c1ccc(NC(=O)CNC(=O)c2ccco2)cc1`, the inhibition was -21.4%.
`Cc1ccc(NC(=O)CSc2nnc(CNC(=O)c3ccccc3F)o2)cc1Cl`: the inhibition is -10.8%.
For `Cc1cccc(C(=O)Nc2ccccc2C(=O)NCc2cccnc2)c1`, the inhibition was -16.9%.
As to `O=C(c1ccccc1F)N1CCN(S(=O)(=O)c2ccc(Br)cc2)CC1`, the inhibition was -11.4%.
For the molecule `Cc1cccc(C(=O)NNC(=O)CSc2nnc(C(C)C)n2C)c1`, the inhibition is -2.77%.
For `COc1ccc(C(=O)OCC(=O)Nc2cccc(C(C)=O)c2)cc1OC`, the inhibition is 8.39%.

As a reminder, the inhibition is the drop in the measured response relative to a control, in per cent.
